# Results filed as inconclusive are left out. Entries that show only a call come without a potency. Calls of active or inactive are those of the source. The call rests on the fitted dose curve; in most records, active means well fitted activation curve with a large enough effect; inconclusive means small, poorly fitted or top-dose-only effect, or another doubt; inactive means no such curve, though single readings can be large or run the other way.
# Target: Rap guanine nucleotide exchange factor 3 (Homo sapiens) (UniProt O95398)
# Assay: Counterscreen qHTS for agonist of cAMP-regulated guanine nucleotide exchange factor 3 (EPAC1) (AID 1645889); further: nearly all actives have a fitted effect of over 40% in size
# Conditions: EPAC1 Rap1B-BODIPY-GDP exchange, fluorescence; series mostly up to 154 µM
# Text: Assay Provider (PI): Xiaodong Cheng Ph.D. The University of Texas Medical Branch, […], TX MLPCN Grant: NS066510 In multi-cellular eukaryotic organisms, the effects of cAMP are transduced by two ubiquitously-expressed intracellular cAMP receptors, the classic protein kinase A/cAMP-dependent protein kinase (PKA/cAPK) and the more recently discovered exchange protein directly activated by cAMP/cAMP-regulated guanine nucleotide exchange factor (EPAC/cAMP-GEF). Both PKA and EPAC are ubiquitously expressed in all tissues, and an increase in intracellular cAMP levels will lead to the activation of both PKA and EPAC. Therefore, careful dissections of the individual role and relative contribution of EPAC and PKA within the overall cAMP signaling in various model systems are critical for further elucidating the mechanism of cAMP signaling. To date no EPAC-specific antagonists and agonist, as well as isoform-specific agonists have been reported, and developing EPAC-specific pharmacological probes to determine the physiological functions that EPAC play in the overall cAMP-mediated signaling remains a major challenge within the research field. Furthermore, identified regulators of EPAC may lead to new mechanism-based therapeutic strategies specifically targeting the EPAC / cAMP-signaling components as EPAC has been implicated to play important roles in major human pathological conditions such as diabetes, heart disease, and cancer. This qHTS will be used to screen the Molecular Libraries Small Molecule Repository (MLSMR) as a concentration-titration series using the NCGC unique quantitative screening (qHTS) platform to find activators for EPAC1. In addition, this assay will also be used as a counterscreen for the EPAC2 qHTS. This fluorescent based assay is developed and validated for EPAC1 that measures exchange using EPAC effector Rap1 complex with BODIPY-GDP, a GDP analog with a tethered fluorophores. Activators are identified by monitoring the change in fluorescence signal as the exchanged free BODIPY-GDP has a reduced fluorescence compared to Rap1-bound BODIPY-GDP. Increase in signal (activation) is the desired outcome for the EPAC1 agonist while no activity in this assay is desired for the EPAC2 agonist counterscreen. Reference: [1] de Rooij, J., Zwartkruis, F. J., Verheijen, M. H., Cool, R. H., Nijman, S. M., Wittinghofer, A., and Bos, J.L. (1998) Nature 396, 474-477. Kawasaki, H., Springett, G. M., Mochizuki, N., Toki, S., Nakaya, M., Matsuda, M., Housman, D. E., and Graybiel, A. M. (1998) Science 282, 2275-2279.
# EPAC1 Counterscreen PROTOCOL TABLE SEQUENCE No. (e.g., 1, 2, 3, etc.); […] (e.g., Cells, Incubation, Reagent, etc.); VALUE and DESCRIPTION. 1. Reagent. 3 uL. [1x] 250 nM Rap1B-BODIPY-GDP, and 50 uM GDP. 2a. Compound. 23 nL. Control 6,572 uM cAMP (working concentration). 2b, 2c. Compound. 23 nL. Control activator and inhibitor; 234 - 30,000 uM cAMP and 16.4 - 10,000 uM. 2d. Compound. 46 nL. MLSMR follow-up library; 0.64 - 10,000 uM. 3. Time. 15 sec, 1000rpm. Centrifuge. 4. Time. 5 min. Incubation at room temperature. 5. Detector. Fluorescence. (Read 1), Ex/Em = 480 nm / 540 nm. 6. Time. 30 min. Incubation at room temperature. 7. Detector. Fluorescence. (Read 2), Ex/Em = 480 nm/ 540 nm. 8. Reagent. 1uL. Dispense either [4x] 10 uM cAMP or buffer. 9. Time. 15 sec, 1000 rpm. Centrifuge. 10. Time. 5 min. Incubation at room temperature. 11. Detector. Fluorescence. (Read 3), Ex/Em = 480 nm / 540 nm. 12. Time. 30 min. Incubation at room temperature. 13. Detector. Fluorescence. (Read 4), Ex/Em = 480 nm / 540 nm. NOTES (numbers refer to Sequence numbers above; values are from representative experiments) 1. Medium-binding black solid-bottom Greiner plates (789176-F). Dispense 3 uL of [1x] 250 nM Rap1B-BODIPY-GDP, and 50 uM GDP into columns 1 to 48. 2a. Control compound cAMP (6,572 uM, column 3, rows 1 to 32) single pin-transferred for a [final] of 50 uM. 2b. […]
# Potency means the concentration at half of the fitted maximal effect.
Compound,Potency,activation
CCN1/C(=C/C=C/C2=[N+](CC)c3ccccc3C2(C)C)C(C)(C)c2ccccc21,10 µM (active),
CCC(C)c1ccc(N2C(=O)NC(=O)/C(=C/c3cccn3CCOc3ccc(C)cc3)C2=O)cc1 (stereo not given),inactive,
Nc1ccc2nonc2c1[N+](=O)[O-],63.1 µM (active),
CC(C)C/C(=N/O)c1cn(C)c2ccccc12,inactive,
Cn1cccc1/C=C1\C(=O)NC(=O)N(Cc2ccccc2Cl)C1=O,inactive,
O=C1NC(=O)N(Cc2ccco2)C(=O)/C1=C/C=C/c1ccco1,,-8.64% [at 30.8 µM] (inactive)
O=Cc1c(C(=O)O)n(Cc2ccc(Cl)cc2)c2ccccc12,15.8 µM (active),
COc1ccc(N=Cc2c(O)n(Cc3ccccc3)c(=S)[nH]c2=O)c(OC)c1,inactive,
O=c1nc(/C=C/c2ccc(Cl)cc2Cl)cc(C(F)(F)F)[nH]1,,4.81% [at 30.8 µM] (inactive)
COc1ccc(OCC(=O)N2CCN(CC3CC4C=CC3C4)CC2)cc1 (stereo not given),,5.29% [at 30.8 µM] (inactive)
Cc1cc(/C=C2/C(=O)NC(=O)N(Cc3ccco3)C2=O)c(C)n1-c1ccccc1O,,17.9% [at 30.8 µM] (inactive)
CCCCn1c(O)c(C=NCCN2CCCCC2)c(=O)[nH]c1=O,inactive,
Cc1cc(C=C2C(=O)NC(=S)NC2=O)c(C)n1C1CCCC1,inactive,
CN1CCN2c3ccc(N)cc3CC3(C(=O)NC(=O)NC3=O)C2C1 (stereo not given),inactive,
O=C1NCN(c2ccccc2)C12CCN(C(c1cc3ccccc3o1)c1nnnn1C1CCCCC1)CC2 (stereo not given),inactive,
COC(=O)C1=C(c2cc3ccccc3s2)C[C@@H]2CC[C@H]1N2C(=O)NC1CC1,inactive,
O=C1NC(=S)N(c2ccccc2)C(=O)/C1=C/c1ccco1,inactive,
O=C1NC(=O)N(CCc2ccc(F)cc2)C(=O)/C1=C/c1ccco1,,10.6% [at 30.8 µM] (inactive)
COc1ccc(N2C(=O)/C(=C/C=C/c3ccccc3[N+](=O)[O-])C(=O)NC2=S)cc1,,4.75% [at 30.8 µM] (inactive)
CCOC(=O)C1CCCN(c2ccc([N+](=O)[O-])c3nonc23)C1 (stereo not given),39.8 µM (active),

Compound,Potency,activation
CCn1nc(/C=C/c2ccccc2)nc2c(=O)n(C)c(=O)nc1-2,inactive,
NS(=O)(=O)c1ccc(-c2ccc(C=C3C(=O)NC(=O)NC3=O)o2)cc1,inactive,
O=C1NC(=O)N(Cc2ccc(F)cc2)C(=O)/C1=C\C=C\c1ccco1,,7.61% [at 30.8 µM] (inactive)
CC(=O)C1C2c3ccccc3OC1(C)N=c1s/c(=C/c3cn(C)nc3C)c(=O)n12 (stereo not given),inactive,
COCCNC(=O)c1c(N)n(CCC(C)C)c2nc3ccccc3nc12,,26.5% [at 30.8 µM] (inactive)
OC1/C(=C/c2ccc(C(F)(F)F)cc2)N2CCC1CC2 (stereo not given),inactive,
Cn1cc(C=C2C(=O)NC(=O)NC2=O)c2ccccc21,inactive,
CN1C(=O)/C(=C/c2cccn2-c2ccc3ccccc3c2)C(=O)NC1=S,inactive,
COc1ccc(C(=O)C2CN(C)CC2c2ccc(Cl)cc2)cc1 (stereo not given),,27.2% [at 30.8 µM] (inactive)
CCc1nc2ccccc2c(=O)n1-c1ccccc1OC,inactive,
O=C(OC1CCN(CCCl)CC1)C(c1ccccc1)c1ccccc1,,-1.7% [at 30.8 µM] (inactive)
Cn1cc(/C=C2\C(=O)NC(=O)N(c3ccccc3)C2=O)c2ccccc21,inactive,
O=C(c1ccco1)c1cn(Cc2ccccc2)c2ccccc12,inactive,
O=[N+]([O-])c1ccc(N(CCO)CCO)c2c1no[n+]2[O-],inactive,
COc1cc(-n2c(=S)[nH]c3ccc(C)cc3c2=O)c(Cl)cc1Cl,,24.2% [at 30.8 µM] (inactive)
Nc1c2c(nc3sc4c(c13)CCCC4)CCCC2,,3.23% [at 30.8 µM] (inactive)
O=c1cc(C(F)(F)F)c2cc3c4c(c2o1)CCCN4CCC3,50.1 µM (active),
Cc1cc(C=C(C#N)C#N)ccc1N1CCCC1,28.2 µM (active),
CCCCC/C(=N/O)c1c(C)[nH]c2ccccc12,inactive,
CC(C)CCn1c(=O)c(C(=O)Nc2ccccc2S(N)(=O)=O)c(O)c2ccccc21,inactive,

# Source: PubChem BioAssay (NCATS)
